Screening data as filed in PubChem BioAssay.
D2 ag-1: HTS Assay for Allosteric Agonists of the Human D2 Dopamine Receptor: Primary Screen for Agonists. D(2) dopamine receptor (Homo sapiens), P14416. HEK293 T-REx D2 cells, calcium flux agonist mode. activation, % at 2 µM. 340,000 compounds, 0.53% hits. AID 485358, 2010;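 active means activation over 3 SD above normal in the single-dose calcium agonist read, cut at about 30% in these data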
Target sequence (P14416 whole entry, looked up): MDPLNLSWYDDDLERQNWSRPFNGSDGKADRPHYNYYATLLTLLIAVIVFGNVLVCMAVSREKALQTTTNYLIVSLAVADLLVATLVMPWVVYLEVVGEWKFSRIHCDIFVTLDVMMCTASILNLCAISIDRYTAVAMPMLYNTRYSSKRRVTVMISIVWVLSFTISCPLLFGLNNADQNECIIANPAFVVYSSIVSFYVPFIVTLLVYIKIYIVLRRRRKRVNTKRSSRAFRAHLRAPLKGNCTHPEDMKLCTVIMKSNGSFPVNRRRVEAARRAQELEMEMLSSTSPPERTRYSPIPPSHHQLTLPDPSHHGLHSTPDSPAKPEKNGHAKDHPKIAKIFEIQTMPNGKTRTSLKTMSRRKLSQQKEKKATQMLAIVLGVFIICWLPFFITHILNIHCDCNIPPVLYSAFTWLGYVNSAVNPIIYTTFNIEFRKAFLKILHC
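Tetracycline-induced HEK293 T-REx cells with force-coupled D2 receptor, plated overnight at 30 C, loaded with no-wash calcium dye. After a 10 s baseline, compound was pin-added and calcium flux read kinetically for 180 s; calcium rises flagged agonists.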
D2 PAM-1: HTS Assay for Positive Allosteric Modulators of the Human D2 Dopamine Receptor: Primary Screen for Potentiators; potentiation, % at 10 µM; HEK293 T-REx D2, calcium flux, EC20 dopamine potentiation; 340,000 compounds, 0.34% hits; AID 485347, 2010; D(2) dopamine receptor (Homo sapiens), P14416;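 active means potentiation over 3 SD above the plate norm, cut at about 30% in these data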
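Potentiation of an EC20 dopamine calcium response measured kinetically over 180 s, after a preceding 180 s compound-only read flagging agonists. Cells: inducible Hek293 Trex D2 line, 4000/well, cultured overnight at 30 C before dye loading.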
D2 antagonist: HTS Assay for Allosteric Antagonists of the Human D2 Dopamine Receptor: Primary Screen for Antagonists; inhibition, % at 10 µM; HEK293 TREx D2 cells, calcium flux, dopamine EC80; 340,000 compounds, 2% hits; D(2) dopamine receptor (Homo sapiens), P14416; in the data active means inhibition above about 30%; inactive means below that, where a call was filed
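Calcium flux kinetic readout in an inducible HEK293 TREx D2 line plated overnight at 30 C. After 180 s compound exposure, an EC80 dopamine challenge follows with another 180 s kinetic read to detect antagonism.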
D2 PAM-2: Beta-Arrestin HTS for Positive Allosteric Modulators of the Human D2 Dopamine Receptor: Potentiators; D(2) dopamine receptor (Homo sapiens), P14416; DiscoveRx D2 beta-arrestin cells, luminescence, 90 min; 100% = 57 uM dopamine signal; potentiation, % (concentration not given with the values); 360,000 compounds, 0.23% hits; in the data active means potentiation above about 50%; inconclusive means mostly about 30% to 49%
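PathHunter D2 cells, attached overnight at 37 deg C, received compound in DMSO plus dopamine at EC20 (50 nM final) for 90 min at 37 deg C. Beta-arrestin recruitment was read as luminescence after 1 h with detection reagent at ambient temperature.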
D2 ag-2: Beta-Arrestin HTS for Positive Allosteric Modulators of the Human D2 Dopamine Receptor: Agonists | DiscoveRx PathHunter D2 beta-arrestin, luminescence, 90 min; 100% = 57 uM dopamine signal | activation, % (no concentration beside the values) | 360,000 compounds, 0.084% hits | AID 624465, 2012; in the data active means activation above about 40%; inconclusive means between about 15% and that limit
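DiscoveRx PathHunter D2 beta-arrestin cells (2,100/well) attached overnight, then compound-stimulated 90 min at 37 C in HBSS/10 mM HEPES/0.1% Tween-20 buffer; beta-galactosidase complementation read by luminescence after 1 h at ambient temperature. Dopamine 57 uM final (EC100) as control.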
Numbers stand for hits; . = inactive; ? = inconclusive; / = no result shown. Rows were chosen to be rich in hits. Some 2.4% of all compounds tested hit in one or more screens of this group.

SMILES	D2 ag-1	D2 PAM-1	D2 antagonist	D2 PAM-2	D2 ag-2
Cc1ccc(OCCCCN2CCCC(C)C2)c([N+](=O)[O-])c1 (stereo not drawn)	.	.	91	.	.
CCCCNC(=S)NNC(=O)c1ccco1	.	45.9	.	.	.
Cc1cc(C)cc(NC(=O)C(=O)NCC(c2ccc3c(c2)OCO3)N2CCOCC2)c1 (stereo not drawn)	.	.	/	/	/
COc1cc(NC(=O)COc2cccc(OC)c2)cc(OC)c1	.	.	.	.	.
CCc1ccc(N/C(=N/c2nc(C)cc(C)n2)NC(C)=O)cc1	.	.	.	.	.
CCN1C(=O)CCCc2ccccc21	.	.	.	.	.
COc1cc(C)ccc1OCCSc1nc2ccc(NC(=O)c3cccs3)cc2s1	.	.	/	/	/
COc1ccc(CCNC(=O)CCCCn2c(=O)c3ccccc3n(Cc3cccc(C)c3)c2=O)cc1OC	.	.	/	/	/
CN1CCCC(CN2c3ccccc3Sc3ccccc32)C1 (stereo not drawn)	/	/	/	.	.
COc1c(F)c(F)c(C(=O)O)c(Nc2ccc(C)cc2)c1F	.	.	.	.	.
CCn1cc(C(=O)N2CCN(c3cccc(Cl)c3)CC2)c(=O)c2cc(S(=O)(=O)N3CCC(C)CC3)ccc21	.	.	/	/	/
C=CCN(CC=C)CCOc1ccccc1F	.	.	.	.	.
CCOC(=O)N=S(N)(=O)c1ccc(Cl)cc1 (stereo not drawn)	.	31	.	.	.
Cc1nn(C(=O)c2cc3sccc3[nH]2)c(C)c1C	.	.	33.6	.	.
CSc1nsc(SCC(=O)Nc2ccc(C(N)=O)cc2)n1	.	/	37.4	.	.
Cc1cc(=O)[nH]c(SCC(=O)Nc2ccc3c(c2)CCC3)c1C#N	.	.	35.7	.	.
CCc1ccccc1NC(=O)N1CCCC(CCC(=O)N(C)CCc2ccccn2)C1 (stereo not drawn)	.	.	32.8	.	.
CCN(CCCNC(=O)c1nn(-c2ccc(C)cc2)c(=O)c2c1c1ccccc1n2C)c1cccc(C)c1	.	.	/	/	/
CN(C)c1ccc(-c2ccnc3c2CC(C)(C(=O)Nc2ccc(Cl)c(C(F)(F)F)c2)O3)cc1 (stereo not drawn)	/	/	/	.	.
COc1ccc(S(=O)(=O)NCC2CCC(C(=O)NCCCN3CCCC3=O)CC2)cc1 (stereo not drawn)	.	.	31.9	.	.
COc1ccc(OC(C)c2nc3ccccc3[nH]2)cc1 (stereo not drawn)	/	.	/	/	/
Cc1cc2ncn(/N=C/c3ccc([N+](=O)[O-])s3)c2cc1C	.	.	.	71	.
COc1ccc(S(=O)(=O)N(C)C)cc1NC(=O)Cc1cccs1	.	.	34	.	.
CCC(C)NS(=O)(=O)c1ccc(NC(=O)c2ccc([N+](=O)[O-])cc2Cl)cc1 (stereo not drawn)	.	.	37.3	.	.
Cc1ccc(C(=O)NC(=S)Nc2cccnc2Cl)cc1	.	40	.	.	.
SMILES	D2 ag-1	D2 PAM-1	D2 antagonist	D2 PAM-2	D2 ag-2
Cc1ccc(OCC(=O)Nc2ccc(OCc3cc(=O)n4ccsc4n3)cc2)cc1	.	.	/	/	/
COc1ccccc1N1CCN(CCN(C(=O)C2CCCCC2)c2ccccn2)CC1	.	.	70.3	.	.
CCOC(=O)CNC(=O)CSc1nnc(-c2ccc(OC)cc2)n1CC	.	.	35	.	.
CN(C)C(=O)/C(=C\c1ccncc1)NC(=O)c1ccccc1	.	.	39	.	.
Cc1ccc(CNC(=O)Cc2c(C)c3cc4c(C)coc4cc3oc2=O)cc1	.	.	/	/	/
COc1cccc(/C=C/C(=O)Nc2cccc(C(C)=O)c2)c1OC	.	.	.	.	.
COc1cc(C2Nc3ccccc3-c3nnc(SCc4ccc(C)cc4)nc3O2)cc(OC)c1O (stereo not drawn)	.	.	/	/	/
Cc1cc(=O)[nH]c(SCC(=O)Nc2ccc(F)cc2)c1C#N	.	.	.	.	.
O=C(NCCN1CCOCC1)C12CC3CC(C1)CC(c1ccccc1)(C3)C2	.	.	38.4	.	.
CCCCC(=O)Nc1ncc(S(=O)(=O)c2ccc([N+](=O)[O-])cc2)s1	.	.	.	.	?
CC(=O)OCCNc1nc(-c2ccccc2)nc2ccccc12	.	.	38	.	.
Nc1nn(S(=O)(=O)c2ccccc2)cc1-c1ccc([N+](=O)[O-])cc1	.	.	.	74	?
CCn1c(COc2cccc3ccccc23)nnc1SCC(N)=O	.	37	.	.	.
O=C(Nc1ccc(Oc2ccccc2)cc1)c1ccc(F)c(S(=O)(=O)N2CCN(c3ccccc3F)CC2)c1	.	.	/	/	/
CCc1ccccc1NC(=S)NC1CC2CCC(C1)N2Cc1ccc(F)cc1 (stereo not drawn)	.	.	78.3	.	.
COc1ccc(-n2nc([N+](=O)[O-])c(=NCCC3=CCCCC3)n2O)cc1	.	.	.	74	51
COc1cccc(-n2c(SCC(N)=O)nc3ccccc3c2=O)c1	.	.	.	.	.
CCCCCn1c(CN2CCCCC2CC)nc2c1c(=O)n(C)c(=O)n2C (stereo not drawn)	.	55	.	.	.
Cc1ccccc1Nc1c(-c2ccc(O)cc2)nc2c(C)cccn12	/	.	/	/	/
CCCCc1c(O)nc(N2CCN(Cc3ccccc3)CC2)[nH]c1=O	/	/	/	.	.
Nc1nonc1/C(=N/O)N1CCN(CCO)CC1	.	.	51	.	.
COc1ccc(CCNC(=O)COC(=O)c2cccs2)cc1	.	.	36.7	.	.
CS(=O)(=O)Nc1ccc2[nH]c(=O)[nH]c2c1	.	.	.	.	.
COC(=O)c1cc2sccc2n1CC(=O)Nc1ccc(OC)c(OC)c1	.	/	/	/	/
COc1ccc(NC(=O)CCOc2ccccc2)c(OC)c1	.	.	36	.	.
O=C(Cc1ccccc1[N+](=O)[O-])NC1CCN(Cc2ccccc2)CC1	.	.	48	.	.
Cc1cc(NC(=O)CSc2nnc(-c3ccccc3)o2)no1	/	/	/	.	.
Cc1sc2nc(CSCC(=O)Nc3c(F)cccc3F)[nH]c(=O)c2c1C	.	.	.	.	.
COc1ccc(C2C(=O)N(C3CCC(C)CC3)CC(=O)N2C2CCCC2)cc1OC (stereo not drawn)	.	.	/	/	/
O=C1/C(=C\c2ccco2)SC(=S)N1c1ccccc1	.	.	47	.	.
